High-throughput results from PubChem.
Sampled rows, rich in hits. Any-hit rate of the full collection: about 7.5%.
ELG1 DNA repair: blocks ELG1-dependent DNA repair in HEK293T cells; hit rate 2.3% among 330,000; Potency, µM (series often up to 46.1 µM), for inactives: top-dose activity change, negative = inhibition, most hits filed as inhibitors; HEK293T ELG1-luciferase reporter, luminescence, 16 h; DNA damage induced by 5-fluorouridine; AID 504467; further: potency means the concentration at half of the fitted maximal effect; nearly all actives have a fitted effect of over 55% in size
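Step one: seed 2,000 cells per well. Step two: pin-transfer compound or DMSO alongside 5-fluorouridine. Step three: incubate 16 hr, 37 °C, 5% CO2. Step four: add ONE-Glo, wait 30 min, read luminescence.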
B2AR arrestin: recruits beta-arrestin to the human beta2-adrenergic receptor; P07550; beta-arrestin recruitment to beta2AR, cell-based reporter; Potency, µM (highest dose often 46.1 µM), without a hit: at the top dose activation, most hits filed as activators; hit rate 0.02% among 330,000; AID 492947;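 further: potency means the concentration at half of the fitted maximal effect; 0% = DMSO controls and full agonism = EC100 isoproterenol or metaproterenol; nearly all actives have a fitted effect of over 65% in size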
RORgamma inh: blocks mouse ROR gamma transcriptional activity; P51450; Drosophila S2 Gal4-RORgamma UAS-luciferase reporter, 20 h; Potency, µM (titrated, usually from 53.6 µM), for inactives: at the highest dose activity change, negative = inhibition, most hits filed as inhibitors; hit rate 5.4% among 310,000; AID 2551; further: potency means the concentration at half of the fitted maximal effect; nearly all actives have a fitted effect of over 60% in size
Target sequence (P51450 whole entry, looked up, the tested form may be a part): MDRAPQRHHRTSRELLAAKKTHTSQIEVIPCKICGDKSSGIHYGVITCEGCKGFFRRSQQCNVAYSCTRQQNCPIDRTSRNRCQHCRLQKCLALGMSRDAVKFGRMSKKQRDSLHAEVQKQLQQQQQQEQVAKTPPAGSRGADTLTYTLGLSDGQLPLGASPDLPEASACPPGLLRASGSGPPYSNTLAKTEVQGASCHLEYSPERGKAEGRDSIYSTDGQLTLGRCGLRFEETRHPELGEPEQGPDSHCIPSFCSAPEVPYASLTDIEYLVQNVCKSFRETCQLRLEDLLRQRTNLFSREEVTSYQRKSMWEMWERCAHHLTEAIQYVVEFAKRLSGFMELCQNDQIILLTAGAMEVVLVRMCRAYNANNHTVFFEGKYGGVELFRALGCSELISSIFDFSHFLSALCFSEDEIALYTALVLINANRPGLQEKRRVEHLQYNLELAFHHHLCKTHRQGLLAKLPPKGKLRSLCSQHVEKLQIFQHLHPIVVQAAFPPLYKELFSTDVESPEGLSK
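Stable Schneider cell line, Gal4 DNA-binding domain fused to ROR gamma, UAS-luciferase. Cmpd 1 hr RT → CuSO4 700 uM final → 20 hr RT → luciferase reagent 10 min → luminescence.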
TSHR antagonist: antagonists of human thyroid stimulating hormone receptor; TSHR-expressing cells, TSH-stimulated cAMP HTRF, 2 h; hits give low values; P16473; AID 504810; activity change, negative = inhibition, % at 11.5 µM; hit rate 0.2% among 330,000;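 active means activity change below a set negative limit, meaning inhibition stronger than a set level, cut at about -70% in these data; inconclusive means activity change between two set negative limits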
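Inhibition of cAMP made by TSHR-expressing cells under TSH stimulation (4nM final, EC80; 2 h, 37 deg C) is quantified with a one-step lysis HTRF kit, anti-cAMP cryptate versus cAMP-d2.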
Gal4-VP16 FLuc: Gal4-VP16 reporter inhibition counter-screen. Drosophila S2 Gal4-VP16 UAS-luciferase, luminescence, 20 h. Potency, µM (doses to about 53.6 µM), without a hit: at the highest dose activity, negative = inhibition, usual class: inhibitors. hit rate 3.5% among 310,000. AID 2546;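 further: Gal4-VP16 expression switched on by copper sulfate through the metallothionein promoter; potency means the concentration at half of the fitted maximal effect; nearly all actives have a fitted effect of over 50% in size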
* marks the source's active call; other numbers are inactive results; u = inconclusive; x = no result given; [ ] = remark or other dose. Unless noted, the call rests on the fitted dose curve; in most records, active means well fitted curve in the direction sought with a large enough effect; inconclusive means small, poorly fitted or top-dose-only effect, or another doubt; inactive means no such curve, though single readings can be large; an effect the other way counts as inactive or inconclusive. Unless noted, on the % scale 0 is the no-effect control and ±100 the full control effect.

SMILES | ELG1 DNA repair | B2AR arrestin | RORgamma inh | TSHR antagonist | Gal4-VP16 FLuc
COc1ccc(S(=O)(=O)N(C)C)cc1NCC(=O)Nc1ccc(Br)c(C)c1 | u | -1% | 30% | 1 | -5%
Cc1ccc(CC(=O)Nc2nccs2)cc1C | u | 0% | u | 13 | 2.5µM*
CCC1Oc2ccc(C)cc2N(CC(=O)N(Cc2ccc3c(c2)OCO3)CC2CCCO2)C1=O (centres undefined) | u | 0% | 40% | -1 | -1%
CCOc1cc(N2CCOCC2)c(OCC)cc1NC(=O)c1cc(S(=O)(=O)N2CCOCC2)ccc1C | u | 0% | x | -82* | x
CCN(CC(=O)Nc1ccc(Br)c(C)c1)CC(=O)NC(C)C | 0% | 0% | 19% | 0 | 5%
Cc1ccc(NC(=O)NCc2ccc3c(c2)OCO3)cc1C | u | 1% | -24% | -1 | 4%
Cc1cc(C(=O)CSc2nncs2)c(C)n1-c1ccc2c(c1)OCO2 | u | 1% | u | -16 | u
COc1ccc(/C=C2/SC(=S)N(CCCC(=O)Nc3ccccc3C(=O)O)C2=O)cc1 | -2% | 0% | 1.4µM* | -9 | 3.5µM*
CSc1nc(-c2ccccc2)nc(N2CCOCC2)c1C(C)=O | u | 0% | -19% | -11 | -3%
Cc1cc(C)nc(N2CCCC(C(=O)Nc3nc4ccc(S(C)(=O)=O)cc4s3)C2)n1 (centres undefined) | 16µM* | 0% | -7%[0.365 µM] | 27 | x
O=C(Nc1nc2ccccc2[nH]1)c1ccc([N+](=O)[O-])cc1 | u | 0% | 3.2µM* | -6 | u
Cc1ccc(C)c(NC(=S)NCCc2c[nH]c3ccccc23)c1 | 0% | 0% | 1.3µM* | 24 | 11µM*
C/C(CC(=O)NC12CC3CC(CC(C3)C1)C2)=N\NC(=O)c1cnccn1 | 24% | 0% | 13µM* | 1 | u
COc1ccc2[nH]c(CN3CCN(CC=C(C)C)C(CCO)C3)c(C)c2c1 (centres undefined) | 18% | 0% | -11% | 1 | -8%
CC(=O)N(C)C1=C(O)c2ccccc2C(=O)C1=O | -1% | -1% | 5% | 5 | -13%
O=C(O)c1ccc(/C=C2\COc3ccccc3C2=O)cc1 | u | 0% | 7.1µM* | -50 | 6.3µM*
CC(=O)c1cccc(-n2nnnc2SCC(=O)Nc2cccc(NC(=O)c3ccco3)c2)c1 | 18µM* | 0% | u | -13 | -8%
CCCCC(=O)NC(=S)Nc1ccccc1N1CCCCC1 | -1% | 0% | 4.5µM* | -15 | 8.9µM*
O=C(NCc1ccco1)c1ccc(Cn2cc([N+](=O)[O-])cn2)o1 | 4% | 0% | 18% | -5 | 12%
CCCCCCCCn1c2c(c(=N)c3ccccc31)CCC2 | 6% | 0% | 0% | 15 | -7%
COc1cccc(NC(=S)NC(=O)/C=C/c2ccc(F)cc2)c1 | -5% | -2% | 7.1µM* | -7 | u
COc1ccc(CN(C)C(=O)c2cc(-c3ccc(OC)c(OC)c3)nc3ccccc23)c(OC)c1 | 2% | 0% | 14% | 11 | -3%
CCOC(=O)CSC1=NC(=O)/C(=C\c2ccc(Cl)cc2)S1 | 22% | -1% | -26% | -28 | 13µM*
Cc1ccc(C)c(Nc2nc3ccc(C)cc3n3cnnc23)c1 | -12% | -1% | -17% | 9 | -4%
O=C(O)[C@@H](O)[C@@H](O)[C@H](O)C(=O)CO | x | x | 6%[10 µM] | x | -1%
SMILES | ELG1 DNA repair | B2AR arrestin | RORgamma inh | TSHR antagonist | Gal4-VP16 FLuc
COc1ccc(NC(=S)Nc2cccc(S(=O)(=O)N3CCCCC3)c2)cc1 | 4% | -3% | 18µM* | 6 | u
C[C@@H]1COC(=O)[C@@H](CC(=O)OC(C)(C)C)C/C=C\C[C@H](CC(=O)NCCO)C(=O)N1 | 7% | -1% | x | -7 | x
CC(C)(C)c1ccc(C(=O)Nc2nnc(SCC(=O)NCC3CCCO3)s2)cc1 (centres undefined) | u | 0% | u | -3 | 7.1µM*
CC1=CC(C)(C)n2c(O)c(N=NC(N)=S)c3c(C)c(C)cc1c32 | -2% | 0% | 6% | 11 | 6%
Oc1ccc(Br)cc1-c1cc(-c2ccccc2)n[nH]1 | -2% | 0% | 1.3µM* | -9 | u
ClC1(Cl)CC1CSc1nnc(-c2ccncc2)o1 (centres undefined) | u | -1% | 32% | 11 | 23%
CCOC(=O)CNC(=O)O[C@@H]1C(=O)c2cc(Br)ccc2O[C@H]1c1cccc(OC)c1 | x | x | -8% | x | -21%
COc1ccc(C(=O)COC(=O)c2ccc3c(c2)NC(=O)CS3)c(OC)c1 | u | 2% | x | x | x
CC(=O)NC(c1ccccc1)c1cc(Cl)c2cccnc2c1O (centres undefined) | u | u | 1.4µM* | -3 | 1.1µM*
O=Nc1ccc(O)c2ncccc12 | u | 3% | 1.6µM* | 1 | 5.6µM*
CC1CC(=O)NN1C(=O)c1ccccc1 (centres undefined) | 2% | 0% | -12% | -9 | -2%
CC(=O)N1CCC2(CCCN(C(c3ccccc3)c3ccccc3)C2)CC1 | x | x | 13% | x | 12%
O=C(N/N=C/c1ccc(O)c([N+](=O)[O-])c1)c1ccncc1 | u | -1% | 12% | 6 | -5%
Cc1cc(C)c(C#N)c(SCC(=O)Nc2ccc(S(=O)(=O)Nc3ncccn3)cc2)n1 | -9% | 0% | 8.9µM* | 16 | 13µM*
CCN1/C(=C/c2ccc3ccccc3[n+]2CC)C=Cc2ccccc21 | u | 11% | 8.9µM* | u | 2.8µM*
COc1cccc(-c2ccc3ncnc(NCCNC(C)=O)c3c2)c1 | x | x | 21% | x | -12%
Oc1cccc(NC(=S)N=Nc2c(O)[nH]c3ccc(Br)cc23)c1 | u | 0% | -40% | -3 | -7%
CCc1ccc(S(=O)(=O)Nc2ccc(Br)cn2)cc1 | 0% | 0% | 12% | -12 | -5%
